D1 antag: Antagonist of Human D 1 Dopamine Receptor: qHTS; HEK293 TREx D1 cells, calcium flux, dopamine EC80; stronger effect = lower value; activity change, negative = inhibition, % at 10 µM; AID 504652, 2011; D(1A) dopamine receptor (Homo sapiens), P21728; 360,000 tested, 3.2% active; in the data active = activity change below about -30%
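Tetracycline-induced HEK293 T-REx cells with force-coupled D1 receptor were loaded with a no-wash calcium dye. Compound was added after a 10 s baseline and read kinetically for 180 s; EC80 dopamine was then added and calcium flux followed another 180 s.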
TRHR enhancer-1: qHTS for Small Molecule Agonists and Allosteric Enhancers of Human TRH Receptor: Primary Screen for Enhancers; Thyrotropin-releasing hormone receptor (Homo sapiens), P34981; TRHR cells, fluo-8 calcium fluorescence, EC20 TRH enhancement; enhancement, % at 2 µM; 360,000 tested, 0.66% active; in the data active = enhancement above about 30%
Target sequence (P34981 whole entry, looked up): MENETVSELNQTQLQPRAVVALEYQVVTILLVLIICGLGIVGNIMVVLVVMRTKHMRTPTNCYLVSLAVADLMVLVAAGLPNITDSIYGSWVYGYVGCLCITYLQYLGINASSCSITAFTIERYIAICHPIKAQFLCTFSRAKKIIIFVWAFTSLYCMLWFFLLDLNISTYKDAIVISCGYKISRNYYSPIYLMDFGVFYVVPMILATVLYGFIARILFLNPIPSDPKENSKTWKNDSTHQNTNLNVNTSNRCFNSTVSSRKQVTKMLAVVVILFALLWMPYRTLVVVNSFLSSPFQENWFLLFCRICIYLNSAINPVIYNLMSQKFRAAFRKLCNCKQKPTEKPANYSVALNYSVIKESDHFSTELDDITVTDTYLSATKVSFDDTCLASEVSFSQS
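TRHR-expressing cells loaded with fluo-8 calcium dye were read kinetically (ex 480/em 530) during compound addition, then stimulated with an EC20 of TRH (10 nM final). Enhancement of the Gq-mediated intracellular calcium response was scored.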
D1 PAM: Potentiators of Human D1 Dopamine Receptor: qHTS; potentiation, % at 10 µM; HEK293 TREx D1 cells, calcium flux, dopamine EC20 potentiation; 360,000 tested, 0.036% active; D(1A) dopamine receptor (Homo sapiens), P21728; in the data active = potentiation above about 30%
D1 ag: Allosteric Agonists of the Human D1 Dopamine Receptor: qHTS. HEK293 T-REx D1 cells, calcium flux, agonist mode. activation, % at 2 µM. 360,000 tested, 1% active. AID 504660, 2011; in the data active = activation above about 30%
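Tetracycline-induced HEK293 TREx D1 cells, force-coupled to calcium signalling, were dye-loaded with a no-wash calcium kit. Compound was pin-added after a 10 s baseline. Fluorescence was read kinetically at 1 cycle/s for 180 s, with calcium rises flagged as agonism.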
TRHR agonist-1: qHTS for Small Molecule Agonists and Allosteric Enhancers of Human TRH Receptor: Primary Screen for Agonists; TRHR cells, calcium flux fluo-8, FDSS agonist mode; activation, % at 2 µM; 360,000 tested, 0.18% active; AID 493084, 2011; in the data active = activation above about 30%
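TRHR-expressing cells, plated overnight in medium with 10% serum, were loaded with fluo-8 calcium dye at room temperature. After a 10 s baseline, library compound was pin-added and calcium release was recorded kinetically (ex 480/em 530) as agonist response.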
TRHR enhancer-2: qHTS for Small Molecule Agonists and Allosteric Enhancers of Human TRH Receptor: Confirmation Screen for Enhancers | shares compounds with TRHR enhancer-1 | TRH receptor cell assay, enhancer confirmation qHTS | activity change, negative = inhibition, % at 46.1 µM | 970 tested, under 10 active | AID 493076, 2011;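 also: compound effect scored on response to added TRH at EC20 of 10 nM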
TRHR agonist-2: qHTS for Small Molecule Agonists and Allosteric Enhancers of Human TRH Receptor: Confirmation Screen for Agonists; shares compounds with TRHR enhancer-1; TRHR-expressing cells, agonist activation read-out; Potency, µM (top dose mostly 46.1 µM), hits mostly activators; 970 tested, 8% active; AID 493078, 2011; also: nearly all actives have a fitted effect of over 75% in size
A number is an active result; i = inactive; ? = inconclusive; nt = no result given. This is a sample that favours compounds with a hit; in the whole collection about 4.6% have one here. Unless noted, calls follow the shape of the dose curve; as a rule, active = well fitted curve in the direction sought with a large enough effect; inconclusive = small, poorly fitted or top-dose-only effect, or another doubt; inactive = no such curve, though single readings can be large; an effect the other way counts as inactive or inconclusive.

SMILES | D1 antag | TRHR enhancer-1 | D1 PAM | D1 ag | TRHR agonist-1 | TRHR enhancer-2 | TRHR agonist-2
Cc1cccc(C)c1NC1=NC2(CCCCC2)N=C(N)N1 | i | i | i | i | i | nt | nt
COc1ccc(C2Nc3ccc4ccccc4c3-c3c2c(=O)oc2ccccc32)cc1 (configuration not stated) | i | i | i | i | i | nt | nt
CCOC(=O)C1=C(C)N=c2s/c(=C/c3ccc(OCC(=O)O)cc3)c(=O)n2C1c1ccc(F)cc1 (configuration not stated) | i | i | i | i | i | nt | nt
CCCCNc1nc(Oc2ccc(OCC)nn2)nc(N2CCOCC2)n1 | i | i | i | i | i | nt | nt
Cc1ccc(NC(=O)C2CC(=O)n3c(nc4ccccc43)N2)cc1Cl (configuration not stated) | i | 45 | i | i | i | i | i
O=C(COC(=O)c1ccc2c(c1[N+](=O)[O-])C(=O)c1ccccc1C2=O)NC1CC1 | i | i | i | i | i | nt | nt
Cc1ccc(NC(=O)[C@@H]2CCC(=O)N2C2OC(=O)c3ccccc32)cc1Cl (some centres not stated) | i | 68 | i | i | i | i | i
CCCc1cc(C(=O)N2CCCC(C(=O)c3cccc4ccccc34)C2)n(C)n1 (configuration not stated) | i | 46 | i | i | i | i | i
CC(C)c1nc(NCC2CCCO2)c(C#N)c2c1COC(C)(C)C2 (configuration not stated) | i | i | i | i | i | nt | nt
CN(C)c1cc2c(cc1NC(=O)c1ccc(F)cc1)n(C)c(=O)n2C | i | i | i | i | i | nt | nt
Cc1c(C)c2cc3c(C)coc3cc2oc1=O | i | 41 | i | i | i | i | i
COC(=O)CN(C(=O)CSc1nnc(-c2cccc(OC)c2)o1)c1ccc(OC)cc1 | i | i | i | i | i | nt | nt
CCOc1ccc(Nc2ccc(N3C(=O)CCC3=O)cc2[N+](=O)[O-])cc1 | i | 48 | i | i | i | i | i
Cc1ccc(NS(=O)(=O)c2ccc3c(c2)CC(C)N3C(=O)C2CCC2)cc1Cl (configuration not stated) | i | i | i | i | i | nt | nt
CCN(c1ccccc1)S(=O)(=O)c1ccc(C(=O)N(CCCN(C)C)c2nc3c(C)cccc3s2)cc1 | i | i | i | i | i | nt | nt
O=c1ccc2cc3c4c(c2o1)CCCN4CCC3 | i | i | i | 75 | 47 | ? | 21µM
CN(CC(=O)Nc1ccc(F)cc1)C(=O)Cn1c(=O)oc2ccccc21 | i | i | i | i | i | nt | nt
COc1cccc(NC(=O)CN2C(=O)NC(C)(CC(C)C)C2=O)c1 (configuration not stated) | i | 52 | i | i | i | i | i
OC(c1cc(-c2ccc(Cl)cc2)nc2ccccc12)C1CCCCN1 (configuration not stated) | i | i | i | i | i | nt | nt
COc1ccccc1NC(=O)COn1nnc2ccc(S(=O)(=O)N3CCOCC3)cc21 | i | 59 | i | i | i | i | i
CCCSc1nc(=O)c2c(n1C)NC(=O)CC2c1cccc(F)c1F (configuration not stated) | i | i | i | i | i | nt | nt
COCCNC(=O)Nc1cc(C(=O)NCc2ccc(C(C)C)cc2)ccc1N1CCCC1 | i | i | i | i | i | nt | nt

Bioassay records (PubChem)
